Laboratory results taken from the supplement of paper PMC7156485.
± gives the standard deviation of the averaged measurements.

What was measured:
Conditions in all cases: concentration: 10 µM; 24 h
[1] = system: HCC1569; assay: cell number relative to DMSO (% of DMSO); higher = more cells (less growth inhibition / toxicity)
Procedure, shortened: (§1)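 After 24 h at 37 °C with compounds at 10 µM, in triplicate, HCC1569 and TDF cells were fixed with 3.7% formaldehyde. Immunostaining used a rabbit anti-H1.0 antibody and an AlexaFluor 647 secondary, with DAPI, and six fields per well were imaged at ×10. H1.0 nuclear intensity or cell number is presented as percent of the plate control, from the median of replicates, with HCC1569 values smoothed for positional effects.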

[2] = system: TDF; assay: as above
Procedure, shortened: as §1

[3] = system: TDF; assay: H1.0 immunofluorescence intensity relative to DMSO (% of DMSO); higher = stronger H1.0 induction, active = 120 or more
Procedure, shortened: as §1

[4] = system: HCC1569; assay: H1.0 immunofluorescence intensity relative to DMSO (% of DMSO); higher = stronger H1.0 induction, active = 140 or more
Procedure, shortened: as §1
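Wherever H1.0 immunofluorescence intensity relative to DMSO is given: TDF is a line of transformed human dermal fibroblasts of mesenchymal origin.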
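Wherever cell number relative to DMSO is given: TDF denotes transformed human dermal fibroblasts of mesenchymal origin.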

SMILES | cell number [1] | cell number [2] | H1.0 immunofluorescence intensity [3] | H1.0 immunofluorescence intensity [4]
C=CC(=O)c1ccc2ccccc2c1 | 99.7 | 92 | 103 (inactive) | 113 (inactive)
COc1cc2c(cc1OC)-c1[nH]nc(Nc3cccc(F)c3)c1C2 [PDGF Receptor Tyrosine Kinase Inhibitor IV] | 64.3 | 8.88 | 131 (active) | 160 (active)
CNCC(O)c1ccc(O)c(O)c1.O=C(O)C(O)C(O)C(=O)O [L-(+)-Epinephrine tartrate] | 104 | 97 | 93.2 (inactive) | 106 (inactive)
CC1CCC2(C(=O)O)CCC3(C)C(=CCC4C5(C)CC(O)C(O)C(C)(CO)C5CCC43C)C2C1C (stereo unspecified) [Asiatic acid] | 104 | 99.6 | 101 (inactive) | 94.7 (inactive)
O=C(O)C=Cc1ccc(O)c(O)c1 [Caffeic Acid] | 99.9 | 115 | 87.2 (inactive) | 84.5 (inactive)
COC(=O)Nc1nc2ccc(C(=O)c3ccc(F)cc3)cc2[nH]1 [Flubendazole] | 65.9 | 9.66 | 151 (active) | 168 (active)
CCCCCC=CCC=CCC=CC=CC(O)CCCC(=O)O (racemic) | 101 | 93 | 109 (inactive) | 102 (inactive)
CNc1ncnc2c1ncn2C1CC(OP(=O)([O-])O)C(COP(=O)([O-])O)O1.[NH4+].[NH4+] (stereo unspecified) | 104 | 100 | 95 (inactive) | 92.4 (inactive)
CN(CCOc1ccc(CC(Nc2ccccc2C(=O)c2ccccc2)C(=O)O)cc1)c1ccccn1 (stereo unspecified) | 102 | 104 | 92.6 (inactive) | 88.2 (inactive)
COc1cc2ncnc(Nc3ccc(F)c(Cl)c3)c2cc1OCCCN1CCOCC1 [Gefitinib] | 82 ± 11 | 102 ± 10 | 98.9 (inactive) | 123 (inactive)
NC(=O)NO [Hydroxyurea] | 103 | 108 | 93.9 (inactive) | 91.8 (inactive)
Cl.Cl.Nc1nccc(-c2c(-c3ccc(F)cc3)ncn2C2CCCCC2)n1 | 80.6 | 92.2 | 79.8 (inactive) | 130 (inactive)
CS(=O)(=O)O.Cn1cc(C(F)(F)F)nc1-c1ccc(OCC(O)CNCCOc2ccc(O)c(C(N)=O)c2)cc1 (stereo unspecified) | 97.2 | 92.5 | 94.5 (inactive) | 96.4 (inactive)
Cl.Nc1c2c(nc3ccccc13)CCCC2 [9-Amino-1,2,3,4-tetrahydroacridine hydrochloride] | 105 | 103 | 94.8 (inactive) | 94.2 (inactive)
